# Source: PubChem BioAssay (NCATS)
# Records with an inconclusive call do not appear. A call without a number means that no potency is given here. Calls of active or inactive are those of the source. Unless noted, calls come from the whole dose curve; as a rule, active = well fitted curve in the direction sought with a large enough effect; inconclusive = small, poorly fitted or top-dose-only effect, or another doubt; inactive = no such curve, though single readings can be large; an effect the other way counts as inactive or inconclusive.
# Columns and labels:
# [1] = MultiTox-Fluor Cytotoxicity Assay - LYMP1-001 - Dead Cells (AID 946); note: potency is the fitted concentration of half-maximal effect
# Outline: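 In this qHTS, 15 uM tetraoctylammonium bromide defined 100% and DMSO defined basal activity. Lymphoblastoid cells (LYMP1-001, 2500 per well) received compound for 16 hr at 37 C before a fluorogenic dead-cell substrate readout at 485/520 nm.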
# [2] = MultiTox-Fluor Cytotoxicity Assay - LYMP1-001 - Live Cells (AID 947)
# [3] = Cell Viability - LYMP1-002 - Assay at 16 hr (AID 948); note: potency is the fitted concentration of half-maximal effect
# Outline: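 LYMP1-002 human lymphoblastoid cells, 2500/well; 5 hr 37 C; cpd 16 hr 37 C; CellTiter-Glo 30 min RT; luminescence (ATP). Concentration-response, Hill-fit AC50. Pos ctrl tetraoctylammonium bromide.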
# [4] = MultiTox-Fluor Cytotoxicity Assay - LYMP1-002 - Live Cells (AID 955);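 note: cells exposed to compound for 16 hours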; note: potency is the fitted concentration of half-maximal effect
# Outline: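 Cytotoxicity in the human lymphoblastoid line LYMP1-002 is measured as loss of live-cell protease activity after 16 h treatment in complete culture medium. AC50 is derived from Hill-equation fits of qHTS concentration-response data.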
# [5] = MultiTox-Fluor Cytotoxicity Assay - LYMP1-002 - Dead Cells (AID 960); note: nearly all actives have a fitted effect of over 60% in size; note: potency is the fitted concentration of half-maximal effect
# Outline: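 Acute cytotoxicity in a human lymphoblastoid line is scored as rising dead-cell protease signal after 16 hr exposure at 37 C, measured fluorometrically (485/520).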
# [6] = MultiTox-Fluor Cytotoxicity Assay - LYMP1-003 - Dead Cells (AID 961);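 note: cells exposed to compound for 16 h at 37 °C; nearly all actives have a fitted effect of over 70% in size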; note: potency is the fitted concentration of half-maximal effect
# Outline: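 Acute toxicity is scored as increased dead-cell protease activity in human lymphoblastoid LYMP1-003 cells after 16 h compound exposure in complete culture medium. Activity is normalized to DMSO basal and 15 uM tetraoctylammonium bromide as full response.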
# [7] = target: Pyruvate kinase (Leishmania mexicana) (UniProt Q27686); assay: qHTS Validation Assay for Inhibitors of Leishmania Mexicana Pyruvate Kinase (AID 945)
# Outline: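 Eight-point qHTS titrations in triplicate, data normalized to DMSO neutral control. Reaction: 0.2 nM LmPYK E451W mutant, 0.5 mM PEP, 0.1 mM ADP, 7 mM MgCl2, pH 7.2, one hour at room temperature; luminescent ATP detection.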
# [8] = target: Pyruvate kinase PKM (Homo sapiens) (UniProt P14618); assay: qHTS Assay for Activators of Human Muscle Pyruvate Kinase (AID 954; active = well fitted curve in the direction sought with a large enough effect, not every such curve was filed as active)
# Outline: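 Enzyme was run at intermediate activity so both inhibitors and activators could be detected. ATP formed from ADP and PEP by 0.1 nM human PKM2 during a 1 h room-temperature incubation was quantified by coupled luciferase luminescence.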
# [9] = target: Muscarinic acetylcholine receptor M1 (Rattus norvegicus) (UniProt P08482); assay: qHTS Assay for Antagonists of Acetylcholine Muscarinic M1 Receptor: Kinetic Measurement of Intracellular Calcium Response (AID 943);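 note: Fluo-4 calcium signal as peak divided by basal fluorescence over 4 min; series mostly up to about 35 µM; nearly all actives have a fitted effect of over 75% in size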
# Outline: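 Intracellular calcium flux, recorded with Fluo-4 in a kinetic plate reader, served as signal; the response to carbachol at EC80 (100 nM final) was taken as maximal over minimal fluorescence after a 10 min compound pre-incubation in rat M1-CHO cells.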
# [10] = target: Muscarinic acetylcholine receptor M1 (Rattus norvegicus) (UniProt P08482); assay: qHTS Assay for Antagonists of Acetylcholine Muscarinic M1 Receptor: Measurement of IP-One Response (AID 944); note: nearly all actives have a fitted effect of over 75% in size
# Outline: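 Steps: plate transfected CHO-M1 cells overnight; add test compound, 10 min; add carbachol (200 nM, EC80) in stimulation buffer with LiCl; incubate 30 min; add labelled IP1 tracer and anti-IP1 antibody in lysis buffer; read HTRF after 10 min.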
# Pyruvate kinase (Leishmania mexicana), sequence (Q27686 2-499 E452W): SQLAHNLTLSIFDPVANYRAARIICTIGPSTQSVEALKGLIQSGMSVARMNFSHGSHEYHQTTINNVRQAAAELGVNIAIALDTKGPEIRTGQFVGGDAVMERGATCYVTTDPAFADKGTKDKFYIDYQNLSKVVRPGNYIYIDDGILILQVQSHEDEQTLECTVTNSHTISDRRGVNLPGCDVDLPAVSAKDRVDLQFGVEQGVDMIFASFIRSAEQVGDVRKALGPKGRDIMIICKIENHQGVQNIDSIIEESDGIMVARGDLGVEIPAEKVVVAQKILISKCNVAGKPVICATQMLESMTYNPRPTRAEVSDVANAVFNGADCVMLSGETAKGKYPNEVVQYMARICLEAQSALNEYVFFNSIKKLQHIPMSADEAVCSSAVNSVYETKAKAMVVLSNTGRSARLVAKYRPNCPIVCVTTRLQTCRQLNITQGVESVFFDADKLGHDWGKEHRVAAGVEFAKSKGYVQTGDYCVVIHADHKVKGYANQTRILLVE
# Pyruvate kinase PKM (Homo sapiens), sequence (P14618 whole entry, looked up): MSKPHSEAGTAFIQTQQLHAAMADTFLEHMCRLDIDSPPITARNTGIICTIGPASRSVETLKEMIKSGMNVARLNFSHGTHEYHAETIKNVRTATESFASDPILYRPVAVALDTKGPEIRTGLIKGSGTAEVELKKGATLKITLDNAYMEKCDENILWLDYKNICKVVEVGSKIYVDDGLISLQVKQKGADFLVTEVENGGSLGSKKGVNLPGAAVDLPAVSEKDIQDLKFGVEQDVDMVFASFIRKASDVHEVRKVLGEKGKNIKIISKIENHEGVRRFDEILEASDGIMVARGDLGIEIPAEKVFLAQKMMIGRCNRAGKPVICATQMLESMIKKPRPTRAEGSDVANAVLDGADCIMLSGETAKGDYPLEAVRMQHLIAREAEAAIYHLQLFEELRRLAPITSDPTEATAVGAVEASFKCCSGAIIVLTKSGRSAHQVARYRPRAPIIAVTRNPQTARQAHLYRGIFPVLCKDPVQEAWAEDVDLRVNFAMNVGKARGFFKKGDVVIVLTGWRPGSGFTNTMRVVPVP
# Muscarinic acetylcholine receptor M1 (Rattus norvegicus), sequence (P08482 whole entry, looked up): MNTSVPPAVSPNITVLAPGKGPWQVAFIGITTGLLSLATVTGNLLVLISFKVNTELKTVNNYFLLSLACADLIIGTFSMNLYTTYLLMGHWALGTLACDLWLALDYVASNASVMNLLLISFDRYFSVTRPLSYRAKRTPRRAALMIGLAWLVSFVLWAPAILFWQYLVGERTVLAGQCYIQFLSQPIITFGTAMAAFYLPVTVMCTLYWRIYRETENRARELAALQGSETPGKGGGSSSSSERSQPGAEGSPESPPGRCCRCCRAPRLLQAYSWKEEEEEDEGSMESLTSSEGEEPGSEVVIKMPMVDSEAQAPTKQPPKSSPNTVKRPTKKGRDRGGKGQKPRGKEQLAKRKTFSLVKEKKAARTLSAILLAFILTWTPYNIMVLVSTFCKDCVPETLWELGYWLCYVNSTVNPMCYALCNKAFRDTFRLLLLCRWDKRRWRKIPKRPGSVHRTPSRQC
SMILES,Potency [1],outcome [2],Potency [3],Potency [4],Potency [5],Potency [6],outcome [7],outcome [8],outcome [9],outcome [10]
CC(C)(C)CC(C)(C)c1ccc(OCCO)cc1,inactive,inactive,inactive,inactive,inactive,inactive,–,–,–,–
C[C@H](CCC(=O)O)[C@H]1CC[C@H]2[C@@H]3CC[C@@H]4C[C@H](O)CC[C@]4(C)[C@H]3C[C@H](O)[C@]12C,inactive,inactive,inactive,inactive,–,inactive,–,–,–,–
CCCCO,inactive,inactive,inactive,inactive,inactive,inactive,–,–,–,–
[O-][N+](=Nc1ccccc1)c1ccccc1,inactive,inactive,inactive,inactive,inactive,inactive,–,–,–,–
CC/C=C\C/C=C\C/C=C\CCCCCCCC(=O)O,inactive,–,inactive,inactive,inactive,inactive,–,–,–,–
CO,inactive,inactive,inactive,inactive,inactive,inactive,–,–,–,–
Nc1nccs1,inactive,inactive,inactive,inactive,inactive,inactive,–,–,–,–
O=P(O)(O)O,inactive,inactive,inactive,inactive,inactive,inactive,–,–,–,–
OCl,inactive,inactive,inactive,inactive,inactive,inactive,–,–,–,–
OCC(O)CO,inactive,inactive,inactive,inactive,inactive,inactive,–,–,–,–
Nc1ncnc2c1ncn2[C@H]1CC[C@@H](CO)O1,inactive,inactive,inactive,inactive,inactive,inactive,–,–,–,–
CC1=CC(=O)NS(=O)(=O)O1,inactive,inactive,inactive,inactive,inactive,inactive,–,–,–,–
O=c1n(CC2CO2)c(=O)n(CC2CO2)c(=O)n1CC1CO1 (configuration not stated),–,inactive,39.8 µM (active),–,–,50.1 µM (active),–,–,–,–
OCc1ccccc1,inactive,inactive,inactive,inactive,inactive,inactive,–,–,–,–
CCCCC,inactive,inactive,inactive,inactive,inactive,inactive,–,–,–,–
Oc1ccc(/C=C/c2cc(O)cc(O)c2)cc1,inactive,inactive,inactive,inactive,inactive,inactive,–,–,–,–
CC1=CCC2CC1C2(C)C (configuration not stated),inactive,inactive,inactive,inactive,inactive,inactive,–,–,–,–
c1ccc2ccccc2c1,inactive,inactive,inactive,inactive,inactive,inactive,–,–,–,–
COC(=O)c1ccccc1O,inactive,inactive,inactive,inactive,inactive,inactive,–,–,–,–
C[C@@](Cc1ccc(O)c(O)c1)(NN)C(=O)O,–,–,–,–,–,–,inactive,inactive,–,–

SMILES,Potency [1],outcome [2],Potency [3],Potency [4],Potency [5],Potency [6],outcome [7],outcome [8],outcome [9],outcome [10]
O.O.O.O.O.O.O.O=S(=O)([O-])[O-].[Co+2],inactive,inactive,inactive,inactive,–,inactive,–,–,–,–
CC[C@H]1OC(=O)[C@H](C)[C@@H](O[C@H]2C[C@@](C)(OC)[C@@H](O)[C@H](C)O2)[C@H](C)[C@@H](O[C@@H]2O[C@H](C)C[C@H](N(C)C)[C@H]2O)[C@](C)(O)C[C@@H](C)CN(C)[C@H](C)[C@@H](O)[C@]1(C)O,inactive,inactive,inactive,inactive,inactive,inactive,–,–,–,–
Nc1ccc(N=Nc2ccccc2)c(N)n1,inactive,inactive,inactive,inactive,inactive,inactive,–,–,–,–
C=C1C(CCl)(CCl)C2(Cl)C(Cl)C(Cl)C1(Cl)C2(Cl)Cl (configuration not stated),50.1 µM (active),–,50.1 µM (active),inactive,31.6 µM (active),50.1 µM (active),–,–,–,–
Cc1ccc(S(=O)(=O)O)cc1C,inactive,inactive,inactive,inactive,inactive,inactive,–,–,–,–
CO/N=C(/C(=O)N[C@@H]1C(=O)N2C(C(=O)O)=C(COC(N)=O)CS[C@H]12)c1ccco1,inactive,inactive,inactive,inactive,–,inactive,–,–,–,–
OB(O)O,inactive,inactive,inactive,inactive,–,inactive,–,–,–,–
ClC(Cl)Cl,inactive,inactive,inactive,inactive,inactive,inactive,–,–,–,–
Cc1ncc[nH]1,inactive,inactive,inactive,inactive,inactive,inactive,–,–,–,–
C[C@H](CCC(=O)O)[C@H]1CC[C@H]2[C@@H]3[C@H](O)C[C@@H]4C[C@H](O)CC[C@]4(C)[C@H]3C[C@H](O)[C@]12C,inactive,inactive,inactive,inactive,inactive,inactive,–,–,–,–
CCOC(C)OCC,inactive,inactive,inactive,inactive,inactive,inactive,–,–,–,–
CC(C)O,inactive,inactive,inactive,inactive,inactive,inactive,–,–,–,–
NC(N)=O,inactive,inactive,inactive,inactive,inactive,inactive,–,–,–,–
C/C=C/C=C/C(=O)O,inactive,inactive,inactive,inactive,inactive,inactive,–,–,–,–
Oc1cccc(O)c1O,inactive,inactive,inactive,inactive,inactive,inactive,–,–,–,–
C[C@H]1O[C@@H](O[C@H]2[C@@H](O)C[C@H](O[C@H]3[C@@H](O)C[C@H](O[C@H]4CC[C@@]5(C)[C@H](CC[C@@H]6[C@@H]5C[C@@H](O)[C@]5(C)[C@@H](C7=CC(=O)OC7)CC[C@]65O)C4)O[C@@H]3C)O[C@@H]2C)C[C@H](O)[C@@H]1O,0.794 µM (active),–,0.199 µM (active),0.501 µM (active),–,1.58 µM (active),–,–,–,–
Cc1cc(C)c(NC(=O)C[C@H](CC(=O)O)c2cccc3ccccc23)c(C(=O)N2CCC3(CCCC3)CC2)c1,–,–,–,–,–,–,inactive,inactive,inactive,inactive
OC[C@H]1O[C@@H]2O[C@H]3[C@H](O)[C@@H](O)[C@@H](O[C@H]4[C@H](O)[C@@H](O)[C@@H](O[C@H]5[C@H](O)[C@@H](O)[C@@H](O[C@H]6[C@H](O)[C@@H](O)[C@@H](O[C@H]7[C@H](O)[C@@H](O)[C@@H](O[C@H]1[C@H](O)[C@H]2O)O[C@@H]7CO)O[C@@H]6CO)O[C@@H]5CO)O[C@@H]4CO)O[C@@H]3CO,inactive,inactive,inactive,inactive,inactive,inactive,–,–,–,–
NCCN,inactive,inactive,inactive,inactive,inactive,inactive,–,–,–,–
